The subject of this experiment is VDR:RXRa (NR concentration 270 nM, RXRa partner concentration 90 nM). Description: PBM binding z-score (relative to random genomic background probes); higher = stronger binding; sequences stand for … in GC…GCGATTGACAGCGTAGAATGAAGG
The protocol:
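Protein-binding microarray (Agilent 4x180K custom design, double-stranded 60-nt probes: 5' GC cap, 34-nt variable region, 24-nt constant primer region; full probe sequence given). Purified or IVT nuclear receptor:RXRα heterodimers (3:1 NR:RXRα, mostly 270:90 nM) or homodimers were incubated for 1 h in PBS with 2% milk and no ligand, then detected with Alexa488 antibodies. Fluorescence from o1-orientation probes (~5 replicates averaged) was converted to z-scores against 500 random hg19 background probes. Variable regions are seed direct-repeat (DR0–DR5) sites, all their single-nucleotide variants and half-site ablations.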
Consider CCTAGTTGGTCAAGGTCACGCACGCTATAGGTAC, for which the PBM binding z-score worked out at 4.45. To CCTCGGAGGACAACAGGATGTCAGAGCTGCCAGA belongs -0.45; to CCTAGTTGGCCAAGGTCACACACGCTATAGGTAC, 4.02; to CCAACTAGGTCACCAGGACAGTGAAGAGGTTGGA, 1.99. Next, ATCGAAAGGTCGACGAGGAGAGTATACACCGTTT: 3.3; CCGAGTAGGTTACGAGGGGGCAGTCAGTGCGAAT: 3.95. Next, ACTAGTTGGTCAGCTGAGGTAACACACAATTCGG: 0.448; AGTCATAGTTCACTAGGTAACGTAAGATTCAGCT: 1.12; CCGAGTAGGTTATGAGGGGGCATTCAGTGCGAAT: 5.25. Sequence ATATATAGGTTAGGGTCATTCAGAAAGTAGGGAA gave a PBM binding z-score of 4.75.

ATATGCAGGTTATCGGGTCATTCAGTTTGCGCAT returned a PBM binding z-score of 5.27. Next, TAGCCTAGGTCATTGGACCAGTATAGTACGCATC: 2.08; CTATGTAGGTTAAGGGGGTCTTTCAGTTTGAAAG: 3.93.

On to ATCTAAAGGTCGAAGGTGAGTATACCCACCCGAA, for which the PBM binding z-score was found to be 2.95. To CTATGTAGGTTAAGGGGGTCATTCTGTTTGAAAG belongs 7.27; to CGAACTAGGACAAAGGACAGTGAAAGGCGACGTA, -0.353. To ATCGAATGGTCGAGGTGAGTATAGAGAAAGGGAA belongs -0.226; to GATACAGGGTCAACTAGAGGCCAGAGTATGGAAA, 4.98. To CGAACTAGGTCACCAGGGCAGTGAAGAGGTTGGA belongs 2.32; to ATCGAAAGGTCGACGAGGTGAGTATGCACCGTTT, 5.27; to TCTGCTAGGTCAACGATGGTCAGCGAATCTGCTA, 1.66. GATACAGGGTCAGCTAGAGGGCAGAGTATGGAAA: the PBM binding z-score came to 4.22.

Take CGTCCAAGGTCACCAGGTCAGTGAAAGCGACGTG: the PBM binding z-score worked out at 5.3. Next, ATATGTAGGTTAGGATCATTCAGAAAGTAGGGAA: 0.744; CAAACTAGGTCACGAAAGGTCAAAGCCGAATGAC: 6.5. Next, CTATGTAGGTTAAGGGGGTCATACAGTTTGAAAG: 7.05. CAAACTAGGTCACCGGAAAGTCAAAGTCCGCATG showed a PBM binding z-score of 2.61.

For TGTCAAAGCTCAAAGGTAACGTAAGTATCCACAC, the PBM binding z-score was determined as 0.171.

AGCTCTAGGTAAAAGTTCAGTGAATCCCGAGGAT had a PBM binding z-score of 0.974.

CCGAGTAGGTTACGAGGGGCCATTCAGTGCGAAT displayed a PBM binding z-score of 3.09. To CGAACTAGGTAAAGGACAGTGAATCTCCGCACGC belongs -0.323; to CTATGCAGGTTAAGGGGGTCATTCAGTTTGAAAG, 7.5. Take GCTGCTAGGTCAACTGAGGGTCAGCTAAAGCTCG: the PBM binding z-score amounted to 4.26. Next, CCTACTGGGCGACGAAAGGTCATTGATTCAGTGA: 3.36. To CTATGTAGGTTAAGGAGGTCATTCAGTTTGAAAG belongs 6.83; to CGAACTAGCTCAAGGACAGTGAATCTCCGCACGC, -0.322; to TCTTATAGATCAATAGAGGTTAAGAAAGTGCGCT, 2.03. To CTAACTAGGTCAAGGTCAAAGTCGGTTTGTGCCA belongs 5.07; to GCTTCCGGGTCAAAGGTTATAGCATGAATAGAAT, 5.69.

In turn, CGAACTAGGTCAAAAGACAGTGAAAGGCGACGTA returned a PBM binding z-score of 0.721.

For the origin of these results see the supplement of paper PMC6555819.
